# Test results reported in paper PMC7862700, “An all-to-all approach to the identification of sequence-specific readers for epigenetic DNA modifications on cytosine”.
# Key:
# Experiment in all cases: DAPPL (digital affinity profiling via proximity ligation, sequencing); 10 mM Tris-HCl pH 7.5, 50 mM NaCl, 1 mM DTT, 4% glycerol, room temperature, 30 min; GST-TFs on glutathione beads, 16-mer random dsDNA library, 0.1% formaldehyde crosslink after washing; high values mean tight binding
# FLI1 = target: T1, FLI1 (Homo sapiens, UniProt Q01543 1-452); details: protein: recombinant; tags: N-terminal GST; dsDNA, one strand shown
# T1 sequence: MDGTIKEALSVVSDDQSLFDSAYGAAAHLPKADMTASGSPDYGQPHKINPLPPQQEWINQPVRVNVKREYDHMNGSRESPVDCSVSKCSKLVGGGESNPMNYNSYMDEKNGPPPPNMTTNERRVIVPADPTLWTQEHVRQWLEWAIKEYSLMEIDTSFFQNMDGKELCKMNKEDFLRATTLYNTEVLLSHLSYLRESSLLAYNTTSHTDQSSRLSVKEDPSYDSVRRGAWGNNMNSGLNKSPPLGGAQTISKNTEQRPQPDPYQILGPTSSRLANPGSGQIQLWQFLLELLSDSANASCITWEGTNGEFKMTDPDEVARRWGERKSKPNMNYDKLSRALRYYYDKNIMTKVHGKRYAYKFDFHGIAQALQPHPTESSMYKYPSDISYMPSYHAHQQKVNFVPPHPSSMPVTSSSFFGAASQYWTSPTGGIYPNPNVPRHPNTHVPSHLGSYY
# In short: (§1)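 In yeast, human transcription factors were expressed with a GST fusion, then pulled down on glutathione beads and given DNA barcodes. Pooled with a tag-only sample, they were exposed to 200 nmole of a 16-mer random double-stranded DNA library (Tris/NaCl/DTT/glycerol buffer, room temperature, 30 min), washed, crosslinked with 0.1% formaldehyde, proximity-ligated using BsaI/T4 ligase for 1 h at 37 °C, PCR-amplified and read on an Illumina NextSeq500. Each hexamer's frequency of reads for a factor, divided by the matching frequency for the tag-only sample, gives the binding signal.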
# ELK1 = target: T2, ELK1 (Homo sapiens, UniProt P19419 1-428); details: protein: recombinant; tags: N-terminal GST; dsDNA, one strand shown
# T2 sequence: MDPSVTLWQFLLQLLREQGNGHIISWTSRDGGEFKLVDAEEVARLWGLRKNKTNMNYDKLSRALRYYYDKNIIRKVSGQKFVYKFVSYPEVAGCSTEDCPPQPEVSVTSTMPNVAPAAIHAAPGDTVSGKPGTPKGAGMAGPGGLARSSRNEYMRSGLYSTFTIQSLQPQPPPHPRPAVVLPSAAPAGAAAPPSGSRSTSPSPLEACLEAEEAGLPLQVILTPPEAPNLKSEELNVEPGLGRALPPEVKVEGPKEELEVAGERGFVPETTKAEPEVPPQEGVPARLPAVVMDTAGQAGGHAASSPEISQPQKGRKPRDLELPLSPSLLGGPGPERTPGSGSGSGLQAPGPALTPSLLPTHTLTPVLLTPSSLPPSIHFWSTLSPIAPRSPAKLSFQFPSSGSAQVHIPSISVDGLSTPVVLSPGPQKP
# In short: as §1
# GABPA = target: T3, GABPA (Homo sapiens, UniProt Q06546 1-454); details: protein: recombinant; tags: N-terminal GST; dsDNA, one strand shown
# T3 sequence: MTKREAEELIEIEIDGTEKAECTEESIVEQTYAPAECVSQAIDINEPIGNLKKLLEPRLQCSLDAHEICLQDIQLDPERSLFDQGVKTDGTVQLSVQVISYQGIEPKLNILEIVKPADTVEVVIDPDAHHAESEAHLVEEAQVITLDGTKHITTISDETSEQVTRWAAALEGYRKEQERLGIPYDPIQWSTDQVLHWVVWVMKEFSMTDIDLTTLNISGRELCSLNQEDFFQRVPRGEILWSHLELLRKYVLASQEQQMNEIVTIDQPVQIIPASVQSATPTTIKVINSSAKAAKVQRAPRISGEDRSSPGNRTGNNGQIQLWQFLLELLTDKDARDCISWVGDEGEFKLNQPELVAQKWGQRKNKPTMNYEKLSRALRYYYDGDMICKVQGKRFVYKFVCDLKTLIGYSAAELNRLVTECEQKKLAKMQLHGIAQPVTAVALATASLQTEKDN
# In short: as §1
# ERG = target: T4, ERG (Homo sapiens, UniProt P11308 1-479); details: protein: recombinant; tags: N-terminal GST; dsDNA, one strand shown
# T4 sequence: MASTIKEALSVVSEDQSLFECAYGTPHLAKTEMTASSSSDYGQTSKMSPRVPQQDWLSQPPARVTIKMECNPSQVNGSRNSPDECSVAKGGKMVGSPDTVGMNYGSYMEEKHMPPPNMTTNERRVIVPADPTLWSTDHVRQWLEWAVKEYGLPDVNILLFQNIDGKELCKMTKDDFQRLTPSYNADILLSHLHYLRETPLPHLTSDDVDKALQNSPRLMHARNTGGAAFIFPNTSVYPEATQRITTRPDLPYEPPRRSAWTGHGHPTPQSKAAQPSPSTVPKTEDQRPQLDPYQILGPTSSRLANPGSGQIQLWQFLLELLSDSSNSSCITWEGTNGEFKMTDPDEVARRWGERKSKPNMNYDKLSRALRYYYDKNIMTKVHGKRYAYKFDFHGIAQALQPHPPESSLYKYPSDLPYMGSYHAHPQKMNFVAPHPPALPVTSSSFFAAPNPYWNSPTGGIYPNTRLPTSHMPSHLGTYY
# In short: as §1
# ELF1 = ELF1 (Homo sapiens, UniProt P32519 1-619); details: protein: recombinant; tags: N-terminal GST; dsDNA, one strand shown
# Sequence of ELF1 (P32519 whole entry): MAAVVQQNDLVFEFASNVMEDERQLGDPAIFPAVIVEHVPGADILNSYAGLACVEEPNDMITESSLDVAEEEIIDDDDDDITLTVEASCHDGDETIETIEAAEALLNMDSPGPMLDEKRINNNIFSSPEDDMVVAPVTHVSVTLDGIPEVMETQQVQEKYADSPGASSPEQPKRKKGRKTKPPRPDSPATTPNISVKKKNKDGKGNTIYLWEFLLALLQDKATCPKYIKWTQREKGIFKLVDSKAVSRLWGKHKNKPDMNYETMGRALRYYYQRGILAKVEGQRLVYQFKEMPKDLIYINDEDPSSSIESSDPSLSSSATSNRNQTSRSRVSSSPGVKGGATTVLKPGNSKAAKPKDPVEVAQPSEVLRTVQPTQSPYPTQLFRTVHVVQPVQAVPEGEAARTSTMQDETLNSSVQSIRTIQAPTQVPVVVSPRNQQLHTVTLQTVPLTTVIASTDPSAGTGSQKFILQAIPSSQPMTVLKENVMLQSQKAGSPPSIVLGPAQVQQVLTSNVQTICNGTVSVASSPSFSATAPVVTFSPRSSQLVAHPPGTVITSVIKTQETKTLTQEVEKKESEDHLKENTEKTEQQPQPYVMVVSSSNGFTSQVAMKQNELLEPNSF
# In short: as §1
# EHF = target: T5, EHF (Homo sapiens, UniProt Q9NZC4 1-300); details: protein: recombinant; tags: N-terminal GST; dsDNA, one strand shown
# T5 sequence: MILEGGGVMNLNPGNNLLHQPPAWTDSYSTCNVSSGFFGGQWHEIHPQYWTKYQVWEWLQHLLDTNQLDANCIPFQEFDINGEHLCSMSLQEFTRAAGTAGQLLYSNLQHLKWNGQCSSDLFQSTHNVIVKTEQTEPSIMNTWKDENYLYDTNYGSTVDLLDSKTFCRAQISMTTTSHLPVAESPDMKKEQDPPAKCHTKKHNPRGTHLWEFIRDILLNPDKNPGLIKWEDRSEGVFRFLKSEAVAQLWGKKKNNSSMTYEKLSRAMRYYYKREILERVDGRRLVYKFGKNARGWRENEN
# In short: as §1
# SPI1 = SPI1 (Homo sapiens, UniProt P17947 1-270); details: protein: recombinant; tags: N-terminal GST; dsDNA, one strand shown
# In short: as §1
# SPIB = SPIB (Homo sapiens, UniProt Q01892 1-262); details: protein: recombinant; tags: N-terminal GST; dsDNA, one strand shown
# Sequence of SPIB (Q01892 whole entry): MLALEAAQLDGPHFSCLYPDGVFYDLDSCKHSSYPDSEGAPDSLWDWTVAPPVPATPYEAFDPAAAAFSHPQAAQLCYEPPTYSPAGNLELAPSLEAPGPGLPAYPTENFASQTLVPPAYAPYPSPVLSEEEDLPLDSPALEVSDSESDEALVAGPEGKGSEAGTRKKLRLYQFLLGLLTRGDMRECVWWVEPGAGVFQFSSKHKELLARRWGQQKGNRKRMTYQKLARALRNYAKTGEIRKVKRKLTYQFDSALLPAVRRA
# In short: as §1
# ELK3 = target: T6, ELK3 (Homo sapiens, UniProt P41970 1-407); details: protein: recombinant; tags: N-terminal GST; dsDNA, one strand shown
# T6 sequence: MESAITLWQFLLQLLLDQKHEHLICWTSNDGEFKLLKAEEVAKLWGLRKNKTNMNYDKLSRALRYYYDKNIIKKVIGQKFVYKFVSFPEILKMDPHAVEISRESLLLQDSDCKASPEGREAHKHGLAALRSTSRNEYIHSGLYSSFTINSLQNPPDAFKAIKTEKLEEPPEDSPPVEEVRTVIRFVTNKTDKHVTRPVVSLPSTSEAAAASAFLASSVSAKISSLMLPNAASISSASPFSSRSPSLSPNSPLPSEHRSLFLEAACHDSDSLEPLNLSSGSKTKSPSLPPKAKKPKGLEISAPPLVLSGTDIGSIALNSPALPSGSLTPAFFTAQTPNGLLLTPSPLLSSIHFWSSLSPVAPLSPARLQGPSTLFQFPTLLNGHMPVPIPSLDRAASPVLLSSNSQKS
# In short: as §1
# FEV = target: T7, FEV (Homo sapiens, UniProt Q99581 1-238); details: protein: recombinant; tags: N-terminal GST; dsDNA, one strand shown
# T7 sequence: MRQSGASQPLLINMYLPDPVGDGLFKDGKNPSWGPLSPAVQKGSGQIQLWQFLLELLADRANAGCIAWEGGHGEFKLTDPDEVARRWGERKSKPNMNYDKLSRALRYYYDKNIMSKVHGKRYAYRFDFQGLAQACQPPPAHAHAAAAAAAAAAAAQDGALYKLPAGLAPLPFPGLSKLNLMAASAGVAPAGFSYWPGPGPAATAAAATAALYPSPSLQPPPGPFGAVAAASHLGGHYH
# In short: as §1
# ETV5 = ETV5 (Homo sapiens, UniProt P41161 1-510); details: protein: recombinant; tags: N-terminal GST; dsDNA, one strand shown
# Sequence of ETV5 (P41161 whole entry): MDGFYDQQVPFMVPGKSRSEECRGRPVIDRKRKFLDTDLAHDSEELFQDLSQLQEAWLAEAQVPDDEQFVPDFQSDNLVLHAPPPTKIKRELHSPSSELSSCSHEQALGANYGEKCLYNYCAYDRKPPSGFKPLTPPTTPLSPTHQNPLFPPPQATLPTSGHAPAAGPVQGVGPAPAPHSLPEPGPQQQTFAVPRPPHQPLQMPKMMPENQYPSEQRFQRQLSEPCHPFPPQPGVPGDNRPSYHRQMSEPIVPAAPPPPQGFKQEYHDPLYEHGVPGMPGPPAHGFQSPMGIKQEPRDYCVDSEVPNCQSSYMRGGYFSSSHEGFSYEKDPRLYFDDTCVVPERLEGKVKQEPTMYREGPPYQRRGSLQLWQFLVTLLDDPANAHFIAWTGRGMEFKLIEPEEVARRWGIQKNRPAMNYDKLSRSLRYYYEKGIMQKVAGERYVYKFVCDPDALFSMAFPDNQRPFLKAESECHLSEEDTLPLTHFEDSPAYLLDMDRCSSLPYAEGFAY
# In short: as §1
# HSF1 = HSF1 (Homo sapiens, UniProt Q00613 1-529); details: protein: recombinant; tags: N-terminal GST; chain copies: 3; dsDNA, one strand shown
# Sequence of HSF1 (Q00613 whole entry): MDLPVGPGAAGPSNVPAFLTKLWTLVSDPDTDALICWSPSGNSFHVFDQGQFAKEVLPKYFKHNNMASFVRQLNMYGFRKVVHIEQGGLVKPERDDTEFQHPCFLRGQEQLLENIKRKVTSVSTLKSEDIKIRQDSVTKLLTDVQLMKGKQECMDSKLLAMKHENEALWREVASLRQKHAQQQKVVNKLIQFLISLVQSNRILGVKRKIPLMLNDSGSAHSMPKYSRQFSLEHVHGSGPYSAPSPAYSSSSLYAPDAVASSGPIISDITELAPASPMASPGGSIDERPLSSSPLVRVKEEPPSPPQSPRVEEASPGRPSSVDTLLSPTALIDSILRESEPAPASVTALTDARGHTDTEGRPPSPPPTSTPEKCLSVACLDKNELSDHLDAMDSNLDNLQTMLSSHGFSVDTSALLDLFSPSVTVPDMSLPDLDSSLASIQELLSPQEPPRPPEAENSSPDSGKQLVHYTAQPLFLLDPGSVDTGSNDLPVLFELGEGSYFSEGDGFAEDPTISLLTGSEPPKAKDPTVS
# In short: as §1
# SPIC = target: T8, SPIC (Homo sapiens, UniProt Q8N5J4 1-248); details: protein: recombinant; tags: N-terminal GST; dsDNA, one strand shown
# T8 sequence: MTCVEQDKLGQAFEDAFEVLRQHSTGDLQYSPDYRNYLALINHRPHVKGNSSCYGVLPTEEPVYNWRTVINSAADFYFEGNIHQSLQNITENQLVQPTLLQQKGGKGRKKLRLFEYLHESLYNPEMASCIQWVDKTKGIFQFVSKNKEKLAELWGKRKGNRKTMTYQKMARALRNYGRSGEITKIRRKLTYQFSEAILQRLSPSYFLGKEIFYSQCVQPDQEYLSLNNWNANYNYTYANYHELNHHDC
# In short: as §1
# ELF4 = ELF4 (Homo sapiens, UniProt Q99607 1-663); details: protein: recombinant; tags: N-terminal GST; dsDNA, one strand shown
# Sequence of ELF4 (Q99607 whole entry): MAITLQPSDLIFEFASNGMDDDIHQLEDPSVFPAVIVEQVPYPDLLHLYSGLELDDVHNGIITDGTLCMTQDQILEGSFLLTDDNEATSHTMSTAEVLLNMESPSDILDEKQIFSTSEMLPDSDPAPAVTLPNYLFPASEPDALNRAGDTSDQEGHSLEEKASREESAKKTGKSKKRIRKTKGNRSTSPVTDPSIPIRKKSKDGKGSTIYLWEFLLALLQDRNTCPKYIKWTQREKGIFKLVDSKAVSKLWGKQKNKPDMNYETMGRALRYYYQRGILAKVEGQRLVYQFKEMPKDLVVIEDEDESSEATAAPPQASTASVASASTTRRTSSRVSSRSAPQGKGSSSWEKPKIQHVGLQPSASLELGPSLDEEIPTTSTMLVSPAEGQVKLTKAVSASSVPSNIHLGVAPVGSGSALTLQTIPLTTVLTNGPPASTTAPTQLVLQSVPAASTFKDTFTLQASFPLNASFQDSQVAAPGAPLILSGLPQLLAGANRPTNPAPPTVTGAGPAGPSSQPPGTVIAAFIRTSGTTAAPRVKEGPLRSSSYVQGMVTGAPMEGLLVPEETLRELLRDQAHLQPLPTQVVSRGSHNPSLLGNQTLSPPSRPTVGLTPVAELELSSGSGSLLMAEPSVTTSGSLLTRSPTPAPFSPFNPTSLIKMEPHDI
# In short: as §1
# ELK4 = target: T9, ELK4 (Homo sapiens, UniProt P28324-2 1-405); details: protein: recombinant; tags: N-terminal GST; dsDNA, one strand shown
# T9 sequence: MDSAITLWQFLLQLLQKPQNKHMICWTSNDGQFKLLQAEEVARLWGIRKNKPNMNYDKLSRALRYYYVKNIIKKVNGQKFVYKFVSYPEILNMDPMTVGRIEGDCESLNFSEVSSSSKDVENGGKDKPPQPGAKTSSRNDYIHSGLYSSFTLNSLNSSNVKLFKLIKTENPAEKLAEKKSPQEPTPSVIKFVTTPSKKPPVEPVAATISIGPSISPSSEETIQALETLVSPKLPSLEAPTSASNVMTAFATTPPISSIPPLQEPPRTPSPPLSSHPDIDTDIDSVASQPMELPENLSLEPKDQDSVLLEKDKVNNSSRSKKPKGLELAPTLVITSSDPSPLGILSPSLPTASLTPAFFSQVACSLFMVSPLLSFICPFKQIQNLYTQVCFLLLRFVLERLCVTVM
# In short: as §1
# ETV2 = target: T10, ETV2 (Homo sapiens, UniProt O00321 1-342); details: protein: recombinant; tags: N-terminal GST; dsDNA, one strand shown
# T10 sequence: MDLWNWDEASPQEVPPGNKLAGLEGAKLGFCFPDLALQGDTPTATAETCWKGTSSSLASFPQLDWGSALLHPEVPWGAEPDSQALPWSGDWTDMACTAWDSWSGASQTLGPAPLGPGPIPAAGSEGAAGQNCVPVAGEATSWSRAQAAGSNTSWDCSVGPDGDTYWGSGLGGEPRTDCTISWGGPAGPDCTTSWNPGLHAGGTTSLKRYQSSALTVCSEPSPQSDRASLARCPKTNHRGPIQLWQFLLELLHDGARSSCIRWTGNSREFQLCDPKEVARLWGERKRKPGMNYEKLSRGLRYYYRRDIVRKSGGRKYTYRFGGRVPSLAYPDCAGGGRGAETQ
# In short: as §1
# ELF3 = target: T11, ELF3 (Homo sapiens, UniProt P78545 1-371); details: protein: recombinant; tags: N-terminal GST; dsDNA, one strand shown
# T11 sequence: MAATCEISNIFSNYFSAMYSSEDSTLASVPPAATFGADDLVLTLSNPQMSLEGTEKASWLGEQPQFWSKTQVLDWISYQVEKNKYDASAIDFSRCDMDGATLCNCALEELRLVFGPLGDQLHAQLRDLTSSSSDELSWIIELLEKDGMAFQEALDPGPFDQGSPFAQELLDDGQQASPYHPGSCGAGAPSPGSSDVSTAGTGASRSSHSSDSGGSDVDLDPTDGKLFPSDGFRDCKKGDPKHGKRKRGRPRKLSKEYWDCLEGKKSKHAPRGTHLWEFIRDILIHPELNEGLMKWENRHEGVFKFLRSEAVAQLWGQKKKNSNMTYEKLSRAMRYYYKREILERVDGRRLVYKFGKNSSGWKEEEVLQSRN
# In short: as §1
# ETV1 = ETV1 (Homo sapiens, UniProt P50549 1-477); details: protein: recombinant; tags: N-terminal GST; dsDNA, one strand shown
# Sequence of ETV1 (P50549 whole entry): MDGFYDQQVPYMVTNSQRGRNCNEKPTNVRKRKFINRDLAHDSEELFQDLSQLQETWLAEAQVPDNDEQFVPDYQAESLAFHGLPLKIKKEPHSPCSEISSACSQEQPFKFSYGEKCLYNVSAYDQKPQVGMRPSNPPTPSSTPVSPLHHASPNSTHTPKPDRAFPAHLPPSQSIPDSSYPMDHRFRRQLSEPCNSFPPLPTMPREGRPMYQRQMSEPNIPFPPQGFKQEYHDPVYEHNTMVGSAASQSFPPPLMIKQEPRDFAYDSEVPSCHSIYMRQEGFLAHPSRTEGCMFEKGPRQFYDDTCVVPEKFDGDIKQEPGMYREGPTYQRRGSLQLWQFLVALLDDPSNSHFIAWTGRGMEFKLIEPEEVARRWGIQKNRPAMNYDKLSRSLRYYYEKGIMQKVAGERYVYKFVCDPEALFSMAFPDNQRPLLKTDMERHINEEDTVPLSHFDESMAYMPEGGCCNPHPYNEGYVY
# In short: as §1
sequence,measurement,setting,value
TGTCTC,binding signal,FLI1,"1.31 fold enrichment (6-mer frequency, TF over GST control)"
same,binding signal,ELK1,"1.31 fold enrichment (6-mer frequency, TF over GST control)"
same,binding signal,GABPA,"1.31 fold enrichment (6-mer frequency, TF over GST control)"
same,binding signal,ERG,"1.23 fold enrichment (6-mer frequency, TF over GST control)"
same,binding signal,ELF1,"1.2 fold enrichment (6-mer frequency, TF over GST control)"
same,binding signal,EHF,"1.22 fold enrichment (6-mer frequency, TF over GST control)"
same,binding signal,SPI1,"1.29 fold enrichment (6-mer frequency, TF over GST control)"
same,binding signal,SPIB,"1.28 fold enrichment (6-mer frequency, TF over GST control)"
same,binding signal,ELK3,"1.15 fold enrichment (6-mer frequency, TF over GST control)"
same,binding signal,FEV,"1.22 fold enrichment (6-mer frequency, TF over GST control)"
same,binding signal,ETV5,"1.33 fold enrichment (6-mer frequency, TF over GST control)"
same,binding signal,HSF1,"1.01 fold enrichment (6-mer frequency, TF over GST control)"
same,binding signal,SPIC,"1.11 fold enrichment (6-mer frequency, TF over GST control)"
same,binding signal,ELF4,"1.36 fold enrichment (6-mer frequency, TF over GST control)"
same,binding signal,ELK4,"1.11 fold enrichment (6-mer frequency, TF over GST control)"
same,binding signal,ETV2,"1.26 fold enrichment (6-mer frequency, TF over GST control)"
same,binding signal,ELF3,"1.18 fold enrichment (6-mer frequency, TF over GST control)"
same,binding signal,ETV1,"1.22 fold enrichment (6-mer frequency, TF over GST control)"
